High-throughput results deposited in PubChem by National Center for Advancing Translational Sciences (NCATS).
An excerpt weighted towards active compounds, which were near 3.7% of everything screened.
FEN1 inhibitor – qHTS Assay for the Inhibitors of Human Flap endonuclease 1 (FEN1); 390,000 tested, 0.35% active; Potency, µM (titrated, usually from 114 µM), for inactives: at the highest dose activity change, negative = inhibition, usual class: inhibitors; P39748; Recombinant FEN1 flap cleavage, fluorescence, 15 min; also: potency is read from the fitted curve at half-maximal effect; % is scaled to controls: 0 for no effect and ±100 for the full control effect; nearly all actives have a fitted effect of over 65% in size
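FEN1 at 10 nM, compound pretreatment for 15 min (room temperature), 50 nM final substrate to initiate; endpoint reads at 0 and 15 min; DMSO-only plates used as vehicle background.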
WRN inhibitor – qHTS for Inhibitors of WRN Helicase; Potency, µM (titrated, usually from 114 µM), for inactives: at the highest dose activity change, negative = inhibition, most hits filed as inhibitors; WRN helicase unwinding, fluorescent forked duplex, kinetic; Bifunctional 3'-5' exonuclease/ATP-dependent helicase WRN (Homo sapiens), Q14191; 360,000 tested, 0.46% active; AID 651768, 2012; also: potency is read from the fitted curve at half-maximal effect; % is scaled to controls: 0 for no effect and ±100 for the full control effect; nearly all actives have a fitted effect of over 55% in size
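Fluorescence dequenching readout, ex 525 nm/em 598 nm, kinetic mode: forked duplex DNA (100 nM final) with adjacent fluorophore and quencher unwound by WRN (20 nM final) with 2 mM ATP. Compound preincubation 15 min, room temperature.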
PI5P4Ka inh – qHTS for Inhibitors of phosphatidylinositol 5-phosphate 4-kinase (PI5P4K) | PI5P4Kalpha enzyme, ADP-Glo luminescence, 60 min; hits give low values | Phosphatidylinositol 5-phosphate 4-kinase type-2 alpha (Homo sapiens), P48426 | 330,000 tested, 1.2% active | max response, %; active = max response of -50% or lower; inconclusive = between -30% and -50%; inactive = -30% or higher; also: value at the top dose of about 77 µM; % is scaled to controls: 0 for no effect and ±100 for the full control effect
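Compounds were pin-transferred onto PI5P4Kalpha and substrate in HEPES pH 7.4 buffer with EGTA, CHAPS and 5% DMSO. ATP (5 microM final) started the reaction, which ran 60 minutes at room temperature before ADP-Glo detection.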
PLK1 PBD block – qHTS for Inhibitors of PLK1-PDB (polo-like kinase 1 - polo-box domain): Primary Screen; Serine/threonine-protein kinase PLK1 (Homo sapiens), P53350; Plk1 PBD binding of FITC phosphopeptide, fluorescence polarization; Potency, µM, for the others: max response, negative = inhibition, most hits filed as inhibitors; 360,000 tested, 2.8% active; AID 720504, 2013; also: potency is read from the fitted curve at half-maximal effect; series mostly up to about 57 µM; % is scaled to controls: 0 for no effect and ±100 for the full control effect; nearly all actives have a fitted effect of over 65% in size
TCR act – Activators of T cell receptors: qHTS campaign. primary human leukocytes, anti-CD3, IL-2 HTRF, 48 h. Potency, µM (top dose mostly 9.22 µM), for the others: top-dose activation of IL-2 secretion, usual class: activators. 330,000 tested, under 10 active. AID 504894, 2011; also: % of control where 0% means no effect
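Primary human leukocytes were stimulated with a-CD3 beads plus compounds for 48 hr without co-stimulation; secreted IL-2 was quantified by HTRF using a-IL-2-K (europium cryptate) and a-IL-2-d2, excited at 320nm with acceptor emission read at 665nm.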
VDR inh – Inhibitors of the vitamin D receptor (VDR): qHTS | VDR-SRC2-3 peptide fluorescence polarization, 2 h | Potency, µM, without a hit: max response, negative = inhibition, hits mostly inhibitors | 400,000 tested, 0.93% active | Vitamin D3 receptor (Homo sapiens), P11473; also: potency is read from the fitted curve at half-maximal effect; % is scaled to controls: 0 for no effect and ±100 for the full control effect
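Two reagent solutions held at 4 deg C in the dark were dispensed, compounds pinned at 23 nl, and the mixture incubated 2 h at room temperature. Read-out: fluorescence polarization of VDR–SRC2-3 peptide binding.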
* hit, by the source's call; ? = inconclusive; . = no result shown; [ ] = dose if it differs, or a comment. Unless noted, calls follow the shape of the dose curve; as a rule, active = well fitted curve in the direction sought with a large enough effect; inconclusive = small, poorly fitted or top-dose-only effect, or another doubt; inactive = no such curve, though single readings can be large; an effect the other way counts as inactive or inconclusive.

SMILES | FEN1 inhibitor | WRN inhibitor | PI5P4Ka inh | PLK1 PBD block | TCR act | VDR inh
COc1ccc(C)cc1NC1(c2ccccc2)C(=O)c2ccccc2C1=O | -8.1% | . | . | . | . | 7.9%
CC(=O)Oc1ccc2oc(-c3ccccc3)c(C(N)=O)c2c1 | 20.4% | 1.2% | -21.2 | 26.7µM* | 2.1% | ?
CC(c1ccccc1)n1c(S(=O)(=O)O)nc2ccccc21 (stereo unspecified) | 1.8% | -0.8% | -67.1* | -24.7% | -0.8% | 2.0%
N#CC1=C(S)N(c2ccccc2)C(c2ccc(-c3ccccc3Cl)o2)NC1=O (stereo unspecified) | -5.8% | -28.9% | -1.4 | 18.9µM* | 0.0%[46.1 µM] | 39.8µM*
CCOC(=O)c1ccc(NC(=O)c2c(NCc3cc(OC)ccc3OC)sc3c2CCC3)cc1 | 0.6% | . | . | . | . | 21.6%
N#CC1=C2SCC(O)(c3ccccc3)N2C(=O)CC1c1ccccc1F (stereo unspecified) | ? | -24.7% | -1.2 | -5.4% | -3.5% | 9.3%
CCCCC/C=C\C/C=C\C[C@H](O)/C=C/C=C\CCCC(=O)O | . | . | . | . | . | -0.7%
O=C1CN(S(=O)(=O)c2ccccc2Cl)CCN1 | -2.5% | -13.6% | 3.1 | 15µM* | 3.2% | -13.8%
CNc1nnc(Sc2ncccc2[N+](=O)[O-])s1 | -4.3% | -6.3% | -9.1 | 15µM* | -0.9% | -19.8%
O=C(Nc1nc(-c2ccccc2)c(-c2ccccc2)o1)c1ccc(F)cc1 | -8.7% | -2.4% | -26.5 | 2.99µM* | -17.4% | -9.4%
CCCOc1ccc(C(=O)NCc2ccco2)cc1 | -4.3% | -4.2% | -1.1 | -4.2% | -3.0% | 21.8%
O=C(O)c1cc([N+](=O)[O-])c(Sc2nc3ccccc3[nH]2)c([N+](=O)[O-])c1 | 15.6% | ? | -26.6 | 21.2µM* | -5.3% | ?
CCc1nnc(N/N=C/c2cc(Br)c(O)cc2O)n1N | 0.8% | -8.7%[11.6 µM] | -69.0* | -25.7% | 3.9% | 4.6%
CCCCCCCCCCCCCCCC[n+]1cccc2ccccc21 | 79.4µM* | ? | -59.1* | ? | -0.9%[46.1 µM] | -27.1%
CN1CCN(C(=O)/C(=C/c2cn(C)c3ccccc23)NC(=O)c2ccccc2)CC1 | -13.2% | 13.9% | -2.2 | -19.7% | 4.7% | 5.2%
O=C(O)c1ccc(NCCc2ccc(Cl)cc2)c([N+](=O)[O-])c1 | -3.5% | -4.6% | -56.2* | -9.3% | 7.2% | -9.3%
CC(=O)OCC(NC(=O)C(Cc1ccccc1)NC(=O)OC(C)(C)C)C1OC(n2cc(F)c(=O)[nH]c2=O)C(OC(C)=O)C1OC(C)=O (stereo unspecified) | 13.8% | . | . | . | . | -17.0%
N#CCCCS(=O)(=O)c1nnnn1-c1ccc(F)cc1Br | . | . | . | . | . | 44.7µM*
CCOC(=O)N1CCc2c(sc3[nH]c(=S)[nH]c(=S)c23)C1 | -28.9% | -21.2% | -66.9* | ? | -0.9% | -5.8%
Cc1csc[n+]1CC(=O)c1ccccc1 | 5.2% | . | . | . | . | .
CCN1CCC(N(Cc2cccc(OC)c2)C(=O)Nc2cccc(C)c2C)CC1 | 18.3% | . | . | . | . | -2.0%
O=C(CSc1nc2ccccc2s1)N1CCCCC1 | 4.5% | -4.1% | . | 15µM* | . | -0.3%
O=S(=O)(Nc1nc(-c2ccccc2)cs1)c1cccc(C(F)(F)F)c1 | -18.9% | -4.4% | -0.2 | ? | -5.5% | -13.6%
CCN(C(=O)C1CCN(S(=O)(=O)c2c(C)noc2/C=C/c2ccc(C)cc2)CC1)c1cccc(C)c1 | 17.9% | . | . | . | . | 5.3%
CC1=NN(c2ccccc2)C(=O)/C1=C\c1cn(CCC#N)nc1-c1ccc(Cl)cc1 | -23.1% | -3.1%[11.6 µM] | 1.0 | 0.0% | -6.7%[46.1 µM] | ?
SMILES | FEN1 inhibitor | WRN inhibitor | PI5P4Ka inh | PLK1 PBD block | TCR act | VDR inh
COc1ccc(Br)cc1C1CC(=O)N2CN(Cc3ccccc3)CSC2=C1C#N (stereo unspecified) | ? | -23.1% | ? | ? | -2.7% | 70.8µM*
CCc1ccccc1NC(=O)c1ccc2c(SCC(=O)O)c3c(nc2c1)CCC3 | 3.0% | . | . | . | . | -16.4%
Cc1ccncc1C(=O)O | . | . | . | . | . | 0.0%
COCCc1ncc(CN2CCC(C(=O)Nc3cccc(-c4cscn4)c3)CC2)cn1 | -16.0% | -3.5% | -6.4 | 18.9µM* | -1.2% | -27.5%
CCCCc1ccc(-n2nc3ccc(NC(=O)c4cc5ccccc5o4)cc3n2)cc1 | -4.7% | . | . | . | . | -22.6%
O=C(O)CSc1nc2sc3c(c2c(=O)n1-c1ccccc1)CCC3 | 1.0% | ? | -29.7 | ? | 5.7% | -10.5%
COc1ccc(/C(C)=N/NC(=O)c2ccccc2OCc2ccccc2)c(OC)c1 | -3.4% | -9.5% | ? | 18.9µM* | -2.7% | ?
NC(=O)C1CCN(CC(=O)Nc2ccc3c(c2)OCO3)CC1 | . | 5.6% | -1.1 | 1.8% | . | .
CC1CCN(S(=O)(=O)c2cc(C(=O)N3CCN(c4cccc(Cl)c4)CC3)n(C)c2)CC1 | -19.8% | . | . | . | . | -8.0%
COc1cccc(-c2ccc3ncnc(NCCNC(C)=O)c3c2)c1 | . | . | . | . | . | -8.0%
O=S(=O)(Nc1cccnc1)c1cccc(C(F)(F)F)c1 | -2.4% | 3.2% | . | -5.5% | . | -23.6%
O=C(O)c1ccc2c(c1)C(=O)N(Cc1ccccc1)C2=O | 4.6% | -1.5% | -72.8* | -7.3% | 2.4% | 5.8%
COc1ccc(C(=O)Oc2c(OC)cc(C(=S)N3CCOCC3)cc2OC)cc1 | 17.6% | 8.1% | -2.0 | -7.8% | 1.8% | -9.7%
CCCCCCC(=O)N(O)C1CC(=O)N(c2ccc(Br)cc2)C1=O (stereo unspecified) | -5.7% | 0.2% | . | ? | -2.9% | ?
Cc1ccc(S(=O)(=O)NCCC(=O)N2CCN(c3ccccc3)CC2)cc1C | 1.6% | -1.9% | -1.3 | -23.2% | -16.8% | -7.2%
O=C(Nc1ccc(C(=O)N2CCCCC2)cc1)c1nsc2ccccc12 | 10.3% | . | . | . | . | 7.5%
Cc1ccccc1-c1ccc2ncnc(N3CCNCC3)c2c1 | . | . | . | . | . | 50.1µM*
Cc1ccc(NC(=O)N2CCN(Cc3nc4ccc(C)cc4o3)CC2)cc1 | 3.2% | . | . | . | . | 9.8%
